The values that follow come from PubChem BioAssay.

Assay [1] can be described thus: E. coli DRC41 culture turbidity changes, primary screen, E. coli filamentation inducer project, strain DRC41, OD650, 48 h (AID 1152).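 Further: E. coli MC1000 strain DRC41 lacking acrAB efflux pump and sulA.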 As to conditions: E. coli DRC41 (acrAB sulA), higher = more signal, called active from +8 up or from −8 down.
The nature of assay [2]: small-molecule binders of probe aLefty1, primary screen, biochemical, small-molecule microarray, 635/667 nm fluorescence (AID 1153).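 Further: score merges spot fluorescence with signal-to-noise ratio from the scanned slide images.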 As to conditions: higher = more signal.
A short description of assay [3]: PSAC antagonists in infected red cells, primary screen, cell-based, P. falciparum Indochina, OD700, 1 h (AID 1154). The settings on record: P. falciparum Indochina infected RBC osmotic lysis, higher = more signal, called active from +8 up or from −8 down.
Assay [4] is described as follows: PSAC antagonists in infected red cells, primary screen, cell-based, P. falciparum Indochina, OD700, 2 h (AID 1155).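 Further: lysis reports solute entry through the parasite surface anion channel PSAC; channel blockers reduce lysis of infected cells.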 The settings on record: P. falciparum Indochina infected erythrocytes, osmotic lysis OD700; higher = more signal, called active from +8 up or from −8 down.
Assay [5] is described as follows: osmotic lysis modulators in infected erythrocytes, primary screen, PSAC antagonist project, cell-based, P. falciparum Indochina, OD700, 3 h (AID 1156). As to conditions: higher = more signal, called active from +8 up or from −8 down.
Assay [6] is described as follows: PSAC antagonists in infected red cells, primary screen, cell-based, P. falciparum Indochina, OD700, 18 h (AID 1157). The settings on record: P. falciparum Indochina infected erythrocytes, osmotic lysis OD700, 18 h; higher = more signal, called active from +8 up or from −8 down.
A short description of assay [7]: modulators of S6 phosphorylation in cells, primary screen, cell-based, A549, cytoblot, luminescence, serum-stimulated (AID 1158).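 Further: serum-stimulated A549 lung adenocarcinoma cells; signal is phosphorylated S6 detected by cytoblot immunostaining with HRP secondary.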 As to conditions: A549 phospho-S6 cytoblot, 5 h, higher = more signal.
The target in assay [8] is NADPH oxidase 2 (Homo sapiens) (UniProt P04839). In words: NOX2-dependent H2O2 signal modulators, primary screen, NOX inhibitor project, cell-based, HEK293-NOX2, PMA-stimulated, Amplex Red fluorescence (AID 1159). Further: test concentration not given here. As to conditions: 45 min, higher = more signal, called active from +8 up or from −8 down.
NADPH oxidase 2 (Homo sapiens), sequence (P04839 whole entry, looked up): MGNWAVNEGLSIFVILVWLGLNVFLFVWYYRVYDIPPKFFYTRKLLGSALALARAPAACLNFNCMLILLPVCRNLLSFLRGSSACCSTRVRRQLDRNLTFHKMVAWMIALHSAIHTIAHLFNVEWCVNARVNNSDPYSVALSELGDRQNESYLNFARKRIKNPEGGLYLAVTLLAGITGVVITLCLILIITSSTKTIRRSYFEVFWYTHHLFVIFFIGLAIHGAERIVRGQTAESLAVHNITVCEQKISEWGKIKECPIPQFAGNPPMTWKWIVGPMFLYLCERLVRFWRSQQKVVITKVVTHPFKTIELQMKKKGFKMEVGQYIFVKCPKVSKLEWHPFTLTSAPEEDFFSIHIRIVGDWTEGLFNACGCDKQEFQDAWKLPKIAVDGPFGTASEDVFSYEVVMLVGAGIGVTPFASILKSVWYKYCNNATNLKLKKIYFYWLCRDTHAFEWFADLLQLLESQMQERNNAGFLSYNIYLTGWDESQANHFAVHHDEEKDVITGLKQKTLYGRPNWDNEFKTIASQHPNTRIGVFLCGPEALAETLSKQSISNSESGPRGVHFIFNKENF
In assay [9] the target is NADPH oxidase 4 (Homo sapiens) (UniProt Q9NPH5). Put plainly: NOX4-dependent H2O2 signal modulators, primary screen, NOX inhibitor project, cell-based, HEK293-NOX4, tetracycline-induced, Amplex Red fluorescence (AID 1160). The settings on record: 45 min, higher = more signal, called active from +8 up or from −8 down.
NADPH oxidase 4 (Homo sapiens), sequence (Q9NPH5 whole entry, looked up): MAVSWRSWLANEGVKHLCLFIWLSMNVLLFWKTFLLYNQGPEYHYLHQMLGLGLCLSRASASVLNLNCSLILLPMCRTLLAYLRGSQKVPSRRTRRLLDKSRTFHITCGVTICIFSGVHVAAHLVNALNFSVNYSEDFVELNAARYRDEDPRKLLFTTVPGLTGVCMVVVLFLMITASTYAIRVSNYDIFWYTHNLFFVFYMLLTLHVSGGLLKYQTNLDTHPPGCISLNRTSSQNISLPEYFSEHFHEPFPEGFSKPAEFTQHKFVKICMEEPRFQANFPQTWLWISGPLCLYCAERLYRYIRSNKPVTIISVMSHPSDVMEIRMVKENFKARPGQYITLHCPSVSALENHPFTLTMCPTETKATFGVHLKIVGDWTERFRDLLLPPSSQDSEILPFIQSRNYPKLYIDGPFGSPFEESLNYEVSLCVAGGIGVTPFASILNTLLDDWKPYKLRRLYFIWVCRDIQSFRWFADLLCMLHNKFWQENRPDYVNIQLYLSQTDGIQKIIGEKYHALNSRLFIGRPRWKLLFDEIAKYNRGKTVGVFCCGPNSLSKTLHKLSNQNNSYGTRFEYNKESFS
The target in assay [10] is NADPH oxidase 5 (Homo sapiens) (UniProt Q96PH1). Put plainly: NOX5-dependent H2O2 signal modulators, primary screen, NOX inhibitor project, cell-based, HEK293-NOX5, Amplex Red fluorescence (AID 1161). The settings on record: HEK293-NOX5, ionomycin, 45 min, higher = more signal.
NADPH oxidase 5 (Homo sapiens), sequence (Q96PH1 whole entry, looked up): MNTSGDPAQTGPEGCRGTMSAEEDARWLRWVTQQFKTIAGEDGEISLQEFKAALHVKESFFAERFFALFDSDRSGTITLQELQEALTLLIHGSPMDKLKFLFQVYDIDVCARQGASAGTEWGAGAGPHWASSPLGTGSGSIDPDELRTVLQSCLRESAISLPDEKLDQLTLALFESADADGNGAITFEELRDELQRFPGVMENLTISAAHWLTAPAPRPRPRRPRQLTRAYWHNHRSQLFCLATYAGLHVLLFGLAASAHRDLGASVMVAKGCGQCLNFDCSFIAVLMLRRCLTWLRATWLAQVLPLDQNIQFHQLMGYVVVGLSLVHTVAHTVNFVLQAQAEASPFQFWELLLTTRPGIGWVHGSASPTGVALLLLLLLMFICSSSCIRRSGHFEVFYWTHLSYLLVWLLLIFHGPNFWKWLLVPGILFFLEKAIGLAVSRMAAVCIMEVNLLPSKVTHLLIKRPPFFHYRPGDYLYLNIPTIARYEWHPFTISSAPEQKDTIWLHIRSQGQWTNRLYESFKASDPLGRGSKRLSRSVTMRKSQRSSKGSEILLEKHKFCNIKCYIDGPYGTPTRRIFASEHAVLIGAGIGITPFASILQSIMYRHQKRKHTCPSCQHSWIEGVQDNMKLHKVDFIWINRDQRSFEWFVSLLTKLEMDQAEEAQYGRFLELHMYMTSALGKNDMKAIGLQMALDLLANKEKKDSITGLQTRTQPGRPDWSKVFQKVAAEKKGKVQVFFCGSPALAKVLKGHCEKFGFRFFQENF
The nature of assay [11]: A549 cell viability effects, profiling panel, calcein-AM fluorescence, 48 h, basal (AID 1162). Further: test concentration not given here. The settings on record: higher = more signal.
Assay [12] is described as follows: adipocyte viability effects, profiling panel, cell-based, 3T3-L1 adipocytes, calcein-AM fluorescence, 48 h, basal (AID 1163). Further: test concentration not given here. The settings on record: 3T3-L1 adipocytes viability, higher = more signal.
The nature of assay [13]: HepG2 cell viability effects, profiling panel, calcein-AM fluorescence, 48 h, basal (AID 1164). Further: test concentration not given here. The settings on record: higher = more signal.
The nature of assay [14]: MM1S cell viability effects, profiling panel, calcein-AM fluorescence, 48 h, basal (AID 1165).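 Further: viability of MM1S multiple myeloma cells under basal unstimulated conditions; test concentration not given here.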 The settings on record: higher = more signal.
Assay [15] can be described thus: basal RPMI8226 viability, no added stimulus, profiling panel, cell-based, calcein-AM fluorescence, 48 h, PK04 Diversity Set (AID 1166).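 Further: cells grown under basal conditions without added stimulus; test concentration not given here.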 The settings on record: RPMI8226 myeloma viability, higher = more signal.
Assay [16] is described as follows: basal HepG2 mitochondrial membrane potential changes, profiling panel, cell-based, JC-1 fluorescence, 24 h, 100 nL compound (AID 1167). Further: test concentration not given here. The settings on record: higher = more signal.
Assay [17] can be described thus: basal 3T3-L1 adipocyte mitochondrial potential changes, profiling panel, cell-based, JC-1 fluorescence, 3T3-L1 adipocytes, 24 h, 100 nL compound (AID 1168). Further: test concentration not given here. As to conditions: JC-1 mitochondrial fluorescence, higher = more signal, called active from +8 up or from −8 down.
Assay [18] can be described thus: basal RPMI8226 mitochondrial membrane potential changes, profiling panel, cell-based, JC-1 fluorescence, 24 h, 100 nL compound (AID 1169). Further: test concentration not given here. As to conditions: RPMI8226 myeloma, JC-1 mitochondrial potential fluorescence, higher = more signal.
Assay [19] in a line: basal MM1S mitochondrial membrane potential changes, profiling panel, cell-based, JC-1 fluorescence, 24 h, 100 nL compound (AID 1170). Further: test concentration not given here. The settings on record: higher = more signal.
Assay [20] in a line: A549 lung cancer cell viability effects, profiling panel, resazurin fluorescence, 24 h, PK04 Diversity Set (AID 1171). Further: test concentration not given here. As to conditions: higher = more signal, called active from +8 up or from −8 down.

The source made the active and inactive calls.

Consider `C=CC(=C)C1=CCO[C@@H]1[C@H]1CCCN1S(=O)(=O)c1ccccc1[N+](=O)[O-]`, for which the z-score in assay [1] is 0.279 (inactive); in assay [3] it was 2.97 (inactive); in assay [4], 0.577 (inactive); in assay [5], 0.544 (inactive); in [6], 0.281 (inactive); in [7] it was -0.031. The z-score is 0.516 (inactive) in [8]; 1.06 (inactive) in [9]; 0.77 in assay [10]; -0.387 in [11]; 1.19 in assay [12]; 0.324 in assay [13]. Moreover, the z-score is -1.69 in [14]; -1.07 in assay [15]; 0.248 in assay [16]; -0.736 (inactive) in [17]; -0.112 in [18]; -0.233 in assay [19]. The z-score in assay [20] is 0.707 (inactive). This molecule displayed a composite z-score in assay [2] of -0.148.
For the molecule `C=C(CCCC)/C(=C/C[C@H](OC(C)=O)c1ccc(CO)o1)c1cnc2ccccc2c1`, the z-score in assay [1] was -0.134 (inactive); in assay [3], 5.4 (inactive); in assay [4], 0.452 (inactive); in assay [5], 0.435 (inactive); in assay [6] it was 0.136 (inactive); in assay [7] it was 0.307. The z-score in assay [8] was -0.719 (inactive); in assay [9], -0.447 (inactive); in assay [10], -0.582; in assay [11] it was 0.0278; in assay [12], -0.229; in assay [13], 0.311. Moreover, the z-score in assay [14] is -2.01; in assay [15], -0.889; in assay [16] it was -1.04; in assay [17], -0.779 (inactive); in [18] it was -0.143; in [19] it was -0.238. Further, in [20], the z-score is 0.398 (inactive). Also, the composite z-score in assay [2] amounted to 0.0557.
Take `[N-]=[N+]=NCc1ccccc1[C@H]1OC(c2ccc(OCCCO)cc2)=N[C@@]1(CCS(=O)(=O)c1ccccc1)C(=O)N1CCOCC1`: the z-score is -0.0978 (inactive) in [1]; 24.4 (active) in assay [3]; 9.51 (active) in [4]; 1.76 (inactive) in [5]; 0.885 (inactive) in assay [6]; -0.362 in assay [7]. Moreover, the z-score is 1.24 (inactive) in [8]; 2.19 (inactive) in assay [9]; 1.98 in assay [10]; 1.91 in assay [11]; 0.831 in assay [12]; 1.01 in assay [13]. The z-score in assay [14] is -0.921; in [15], 0.695; in assay [16], -1.05; in assay [17], 0.455 (inactive); in assay [18], -0.507; in [19] it was -0.877. The z-score in [20] was 0.388 (inactive). Moreover, in assay [2], the composite z-score came out at 1.08.
As for `O=C/C=C/c1ccc2c(c1)OCO2`, the z-score in assay [1] is 0.586 (inactive); in [3], -0.448 (inactive); in assay [4], -1.11 (inactive); in assay [5], 0.321 (inactive); in [6], -2.47 (inactive); in [7], 1.25. Besides, the z-score in assay [8] was -0.41 (inactive); in assay [9], -0.502 (inactive); in assay [10] it was 0.961; in assay [11], 0.115; in assay [12], 0.327; in assay [13] it was 0.782. Besides, the z-score was -0.251 in [14]; 0.658 in [15]; 1.4 in assay [16]; -0.0743 (inactive) in [17]; 0.365 in [18]; 0.386 in assay [19]. Also, the z-score in assay [20] is -0.362 (inactive). For the same molecule, the composite z-score in [2] is -0.205.
For `NCCCCCNC(=O)[C@H]1C[C@H]2C(=O)NCC(=O)N2[C@H]1c1cccc(OCCO)c1`, the z-score was 1.5 (inactive) in assay [1]; 2.03 (inactive) in assay [3]; 0.508 (inactive) in assay [4]; 2.65 (inactive) in assay [5]; 0.0799 (inactive) in [6]; 0.753 in assay [7]. Also, the z-score is 0.972 (inactive) in [8]; 1.02 (inactive) in assay [9]; 1.39 in assay [10]; 1.5 in [11]; 0.118 in assay [12]; 0.79 in assay [13]. For the same molecule, the z-score in assay [14] was 0.892; in assay [15], 0.857; in assay [16] it was 0.538; in assay [17], 1.18 (inactive); in assay [18], -0.164; in assay [19], -0.158. Besides, in assay [20], the z-score was 0.547 (inactive). In [2], this molecule showed a composite z-score of -0.505.
Take `COC(=O)[C@@]1(Cc2ccccc2N=[N+]=[N-])COC(c2ccc(OCCCO)cc2)=N1`: the z-score in assay [1] was -1.01 (inactive); in [3] it was 24.3 (active); in [4] it was 8.54 (active); in [5] it was 3.35 (inactive); in assay [6], 1.03 (inactive); in assay [7] it was -0.317. Besides, the z-score in assay [8] was -1.38 (inactive); in assay [9] it was -0.156 (inactive); in assay [10] it was -1.63; in [11], -0.851; in [12] it was -1.01; in assay [13], -0.388. The z-score in [14] was -3.53; in assay [15], -2.82; in assay [16], -0.472; in assay [17] it was -0.605 (inactive); in assay [18], -0.125; in assay [19], -0.0849. Besides, the z-score in [20] was 0.468 (inactive). This molecule had a composite z-score in [2] of 0.933.
With `CN(C)CCCCCCNC(=O)[C@H]1C[C@H]2C(=O)N[C@@H](CCCCN)C(=O)N2[C@H]1c1ccc(O)cc1`, the z-score in assay [1] is -0.261 (inactive); in assay [3], -0.294 (inactive); in assay [4] it was 0.155 (inactive); in [5], -0.844 (inactive); in [6] it was 0.303 (inactive); in assay [7], 0.169. Besides, the z-score in assay [8] is 0.418 (inactive); in assay [9], -0.145 (inactive); in assay [10], 0.887; in assay [11], -0.466; in [12], 0.71; in assay [13] it was 0.266. Also, the z-score in assay [14] is -1.05; in assay [15], -0.0908; in assay [16], 0.758; in assay [17], -0.935 (inactive); in assay [18] it was -0.773; in assay [19], 0.237. Moreover, the z-score in [20] was 0.283 (inactive). This molecule came in with a composite z-score in assay [2] of 2.82.
Turning to `C=CCNC(=O)[C@H]1[C@@H]2C(=O)O[C@@H](c3ccccc3)[C@@H](c3ccccc3)N2[C@@H](c2ccc(O)cc2)[C@]12C(=O)N(C(=O)OCCOC)c1ccc(C#CCCO)cc12`, the z-score in [1] was 1.23 (inactive); in [3], 1.89 (inactive); in [4], 0.658 (inactive); in assay [5], 0.958 (inactive); in [6], 0.418 (inactive); in assay [7], 0.102. The z-score in assay [8] is 0.74 (inactive); in [9], 0.261 (inactive); in assay [10], 0.533; in assay [11] it was 1.07; in [12], 0.482; in assay [13] it was 0.802. The z-score in assay [14] was -0.0589; in assay [15], 0.233; in assay [16] it was 0.0998; in [17], 0.541 (inactive); in assay [18], -1.07; in assay [19], 0.45. Further, the z-score in [20] was -0.319 (inactive). Also, the composite z-score in assay [2] came out at 0.0341.
With `COCC(=C=CC[C@@H](O)c1ccc(CO)o1)CCO`, the z-score is 2.61 (inactive) in assay [1]; 1.6 (inactive) in [3]; -0.908 (inactive) in assay [4]; -0.949 (inactive) in assay [5]; -1.11 (inactive) in [6]; 3.11 in [7]. In addition, the z-score in assay [8] is -1.84 (inactive); in [9], -0.922 (inactive); in assay [10], -1.06; in assay [11], 2.82; in [12] it was 1.72; in [13], 0.783. Besides, the z-score in [14] was 0.178; in [15], 1.94; in assay [16], 0.281; in assay [17], -0.24 (inactive); in [18], 0.824; in [19] it was -1.08. In [20], the z-score is 0.559 (inactive). The composite z-score in [2] is -0.205.
